Screening results as filed in PubChem.
TDP1 cell noCPT: qHTS for Inhibitors of human tyrosyl-DNA phosphodiesterase 1 (TDP1): qHTS in cells in absence of CPT; DT40 Tdp1-/- hTDP1 cells, no CPT, ATP luminescence, 48 h; Potency, µM (top dose mostly 46.2 µM), for inactives: at the highest dose activity change, negative = growth inhibition, actives largely listed as inhibitors; 15% of 420,000 active; AID 686978, 2013; further: potency means the concentration at half of the fitted maximal effect; nearly all actives have a fitted effect of over 55% in size
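A cellular qHTS used chicken DT40 cells lacking endogenous Tdp1 but carrying stably transfected human TDP1. Compounds were applied without camptothecin, and cell growth kinetics were judged by ATP-dependent luminescence after ≥48 hr.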
DT40 TDP1 CPT: DT40-hTDP1 cell growth loss with CPT | 12% of 420,000 active | chicken DT40 Tdp1-/-;hTDP1 cells + 20 nM CPT, ATP luminescence, 48 h | Potency, µM (series often up to 46.2 µM), for the others: top-dose activity change, negative = growth inhibition, most hits filed as inhibitors | AID 686979; further: potency means the concentration at half of the fitted maximal effect; nearly all actives have a fitted effect of over 55% in size
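Cell growth measured by CellTiter-Glo luminescence after a minimum 48 h, 37 C compound exposure with 20 nM CPT in Tdp1-knockout DT40 cells stably expressing hTDP1, seeded 400/well; qHTS titration format.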
HT1080 IDH1KD tx: kills HT-1080 cells with IDH1 knockdown; HT-1080 IDH1 knockdown viability, ATP luminescence, 48 h; Potency, µM (titrated, usually from 46.1 µM), inactives show at the highest dose activity, negative = toxicity, most hits filed as cytotoxic; 2% of 360,000 active;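 further: potency means the concentration at half of the fitted maximal effect; 0% = DMSO wells and -100% = cell-free medium wells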
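HT-1080-IDH1KD cells (IDH1 knocked down), 750/well in RPMI with 5% FBS, treated with compound 48 h at 37 degrees C. Viability by CellTiter-Glo luminescence, normalised to DMSO and no-cell wells; concentration-response curves classed.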
HT1080NT lethal: kills 2HG-producing HT-1080-NT fibrosarcoma cells; HT-1080-NT fibrosarcoma viability, CellTiter-Glo ATP luminescence, 48 h; Potency, µM (top dose mostly 46.1 µM), inactives show at the top dose activity, negative = less viability, most hits filed as cytotoxic; 1.6% of 360,000 active;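 further: NT is the 2HG producing partner of a matched IDH1 knockdown line; potency means the concentration at half of the fitted maximal effect; 0% = DMSO-treated cells and -100% = media-only wells without cells; nearly all actives have a fitted effect of over 55% in size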
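HT-1080-NT; 750 cells/well; 5% FBS RPMI; 48 h compound, 37 degrees C; CellTiter-Glo luminescence; curve fitting and curve-class assignment.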
IL1B secr inh: blocks inflammasome-driven IL-1 beta release; THP-1 LPS/ATP IL-1B secretion, AlphaLISA, 16 h; stronger effect = lower value; activity change, % at 57.5 µM; 4.7% of 360,000 active; AID 743279; in the data active means activity change below about -50%; inconclusive means mostly about -30% to -49%
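THP-1 cells pretreated 1 hr with compounds (up to 57.5 uM final), then stimulated with LPS (250 ng/mL final) plus ATP (1.25 mM final); secreted IL-1B measured by AlphaLISA after 16 hr, decreased signal indicating inhibition.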
12-LOX inh: blocks human arachidonate 12S-lipoxygenase; purified 12hLO, xylenol orange hydroperoxide absorbance; Potency, µM (top dose mostly 108 µM), for the others: at the top dose activity change, negative = inhibition, actives largely listed as inhibitors; P18054; 1.1% of 580,000 active; further: potency means the concentration at half of the fitted maximal effect
Target sequence (P18054 whole entry, looked up): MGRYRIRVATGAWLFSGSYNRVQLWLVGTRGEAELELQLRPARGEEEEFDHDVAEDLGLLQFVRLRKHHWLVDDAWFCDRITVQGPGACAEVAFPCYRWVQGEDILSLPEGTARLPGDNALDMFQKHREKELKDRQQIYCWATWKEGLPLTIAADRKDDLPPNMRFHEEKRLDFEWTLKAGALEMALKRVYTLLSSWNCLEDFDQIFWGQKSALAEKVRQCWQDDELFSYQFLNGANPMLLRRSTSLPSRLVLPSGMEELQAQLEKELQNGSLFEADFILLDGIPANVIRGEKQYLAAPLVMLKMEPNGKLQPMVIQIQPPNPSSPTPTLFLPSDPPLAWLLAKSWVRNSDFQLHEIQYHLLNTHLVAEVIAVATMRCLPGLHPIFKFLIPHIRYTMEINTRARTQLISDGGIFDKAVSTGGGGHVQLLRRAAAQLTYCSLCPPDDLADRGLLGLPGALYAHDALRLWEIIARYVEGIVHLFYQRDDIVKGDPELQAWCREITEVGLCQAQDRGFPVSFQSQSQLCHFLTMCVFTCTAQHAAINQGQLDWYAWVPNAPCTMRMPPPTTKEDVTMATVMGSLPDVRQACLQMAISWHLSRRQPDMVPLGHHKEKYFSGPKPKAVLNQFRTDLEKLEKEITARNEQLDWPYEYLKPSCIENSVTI
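Hydroperoxide product was detected by ferrous iron/xylenol orange as the 573 to 405 nm absorbance ratio. Arachidonic acid at 40 uM (final) was turned over for 30 min at room temperature by 150 nM human 12hLO, pH 7.0 Hepes buffer, after 15 min compound preincubation.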
Numbers without * were called inactive; i = inactive; ? = inconclusive; · = no result given; ! = not active in a repeat; [ ] = dose if it differs, or a comment. Many of the other results were omitted from the sample, so hits are more common in it than they were. Unless noted, the call rests on the fitted dose curve; in most records, active means well fitted curve in the direction sought with a large enough effect; inconclusive means small, poorly fitted or top-dose-only effect, or another doubt; inactive means no such curve, though single readings can be large; an effect the other way counts as inactive or inconclusive. Unless noted, on the % scale 0 is the no-effect control and ±100 the full control effect.

SMILES	TDP1 cell noCPT	DT40 TDP1 CPT	HT1080 IDH1KD tx	HT1080NT lethal	IL1B secr inh	12-LOX inh
COc1ccccc1N1CCN(C(=O)C2N(C(C)C)C(=O)C23CCCC3)CC1 (stereo not drawn)	·	·	·	·	·	14.4%
O=C(CNC1=NCCC1)c1ccc(Cl)cc1	7.5%	5.9%	-7.5%	-5.1%	57.3	-5.2%
Cc1ccc(S(=O)(=O)N2C[C@@H]3[C@H]4CC[C@H](C4)[C@@H]3[C@@H](C)[C@H]2c2ccn(Cc3ccccc3)c2)cc1	-74.8%	29.1µM*	-14.3%	?	?	?
COc1ccc(Cc2c(-c3ccco3)nc3c(C)cc(Br)cn23)c(C)c1	2.31µM*	2.91µM*	6.51µM*	?	2.0	?
CCCCN1C(=O)C(CC(=O)NCC)SC1=Nc1ccccc1 (stereo not drawn)	-14.8%	-19.8%	4.7%	-2.1%	-15.1	-20.1%
COc1cccc(/C=N/n2c(N)c(S(=O)(=O)c3cccs3)c3nc4ccccc4nc32)c1	?	-24.0%	21.5%	28.3%	5.2	-4.6%
COC(=O)c1cc2c(ccn2-c2ccc(F)cc2)n1Cc1ccc(OC(C)=O)cc1	?	?	-16.8%	0.0%	2.2	?
CCOC(=O)N1CCN(CC(O)COc2cc(C)ccc2C(C)C)CC1 (stereo not drawn)	8.2µM*	-29.0%	11.3%	8.8%	-4.2	-10.2%
COc1ccc(-c2nn(-c3ccccc3)cc2CN2CCC(F)CC2)c(F)c1	·	·	·	·	·	1.3%
Cc1ccccc1SCC(=O)N1CCN(c2ccc(C(F)(F)F)cn2)CC1	23.1µM*	?	-11.9%	-13.3%	-92.0*	?
COc1ccccc1-c1nnc(SCC(=O)N(Cc2ccccc2)C(C)C)n1N	·	·	·	·	·	1.0%
CN1CCN(C2=C(NS(=O)(=O)c3cccs3)C(=O)c3ccccc3C2=O)CC1	20.6µM*	16.4µM*	?	?	68.7	-13.2%
O=C(NCCc1ccccc1)c1ccc2c(c1)S(=O)(=O)c1cc(Cl)ccc1C2=O	-94.4%	20.6µM*	8.3%	5.4%	4.7	-23.0%
CCOC(=O)c1c(S(=O)(=O)N2CCCC(C(=O)NCc3ccccc3Cl)C2)c(C)n(C)c1C (stereo not drawn)	-21.7%	-27.7%	·	·	·	?
O=c1c2cc(N3CCOCC3)ccc2[nH]c(=S)n1Cc1ccccc1Cl	-27.9%	-6.5%	-9.0%	-8.6%	19.9	-1.0%
COc1ccc(Cc2c(-c3cccc(Br)c3)nc3c(C)cc(Br)cn23)c(C)c1	?	?	-0.8%	-12.4%	7.8	?
Cc1ccc(C)c(NC(=O)C(Cc2ccccc2)n2cccc2)c1 (stereo not drawn)	16.4µM*	?	·	·	·	0.0%
CN(CC(=O)Nc1ccccc1Cl)Cc1csc(-c2ccccc2)n1	·	·	·	·	·	11.9%
Cc1oc2cc(OCC(=O)NCC(O)CO)ccc2c(=O)c1Oc1ccccc1 (stereo not drawn)	·	·	·	·	·	-7.8%
CN(C)CCCOCC1(C)COc2ccc(C(=O)Nc3cccc(Cl)c3)cc2N1 (stereo not drawn)	·	·	·	·	·	-6.9%[176 µM]
Cc1ccc(NC(=O)c2ccco2)c(NC(=O)c2ccccc2)c1	6.1%	-3.1%	-9.2%	1.7%	23.8	-0.1%
CCOC(=O)c1c(NC(=O)CSc2ncnc3ccccc23)sc(C)c1C	14.6µM*	?	8.9%	22.8%	24.1	-17.3%
CCCCc1ccc(C(=O)N/C(=C\c2ccc(C)cc2)C(=O)NC2CCCCC2)cc1	14.6µM*	9.2µM*	·	·	·	?
O=C(N/N=C/c1ccc2c(c1)OCO2)c1sc2cc(Cl)ccc2c1Cl	5.17µM*	5.8µM*	-3.5%	-6.7%	21.4	9.7%
Cc1ccc(CN2C(=O)C(O)(CC(=O)c3c(C)n[nH]c3C)c3ccccc32)cc1 (stereo not drawn)	·	·	·	·	·	2.3%
SMILES	TDP1 cell noCPT	DT40 TDP1 CPT	HT1080 IDH1KD tx	HT1080NT lethal	IL1B secr inh	12-LOX inh
O=C1CC(c2cccc([N+](=O)[O-])c2)c2cc3c(cc2N1)CCC3 (stereo not drawn)	25.9µM*	18.4µM*	?	?	52.8	-25.3%
FC(F)(F)c1ccc(N2CCOCC2)c(Nc2nc3ccccc3n3cnnc23)c1	?	?	?	?	-61.2*	12.9%
Cc1ccc(C(C)C)c(OCC(O)CN2CCN(CCO)CC2)c1 (stereo not drawn)	-8.1%	-16.5%	-3.1%	-0.8%	-18.8	10µM*
CSC1=N/C(=C\c2ccc(-c3ccc(Cl)cc3)o2)C(=O)S1	·	·	·	·	·	25.1µM*
Cc1ccc(C(=O)OCC(=O)N2CCC(C)CC2)cc1S(=O)(=O)N1CCCCC1	?	-13.9%	0.1%	5.8%	i	?
COc1ccc([N+](=O)[O-])cc1N(CC(O)CN(CC(C)C)CC(C)C)S(=O)(=O)c1ccccc1 (stereo not drawn)	20.6µM*	?	?	?	?	11.1%
CCc1ccc(C2C(C(=O)N3CCCCC3)=C(C)NC3=C2C(=O)CC(C)(C)C3)cc1 (stereo not drawn)	·	·	·	·	·	-1.8%
Cn1cc(CC(=O)N2CCCc3ncc(C(=O)Nc4cccc(F)c4)cc32)c2ccccc21	·	·	·	·	·	11.4%
O=C(NC[C@H]1O[C@H](Cc2cc(COc3ccccc3)on2)CC[C@@H]1O)C1CCC1	·	·	·	·	·	9.7%[176 µM]
Cc1noc(C(C)C)c1C(=O)NCc1cccnc1OC1CCCC1	·	·	·	·	·	11.4%
Cc1ccc(N(CN2CCCC2=O)C(=O)c2ccc(C)c(C)c2)cc1	7.31µM*	8.2µM*	0.0%	5.6%	-21.5	-5.3%
Cc1ccccc1CCN(C(=O)c1csnn1)C(C(=O)NC1CCCC1)c1ccco1 (stereo not drawn)	?	23.1µM*	-0.1%	-28.9%	-11.1	-3.7%
CCCC1c2nccn2CCCN1C(=O)Cn1c(=O)oc2ccccc21 (stereo not drawn)	·	·	·	·	·	39.1%
CCCOc1ccc(C(O)(CCN2CCCCC2)c2ccccc2OC)cc1 (stereo not drawn)	14.6µM*	18.4µM*	?	?	-27.0	-11.0%
Cc1cccc(-c2nnc(SCC(=O)N3c4ccccc4CCc4ccccc43)n2C)c1	23.1µM*	?	0.6%	0.9%	-55.7*	?
CCN1c2cc(C(=O)NCc3cccc(F)c3)ccc2C(=O)N2CCCCC21 (stereo not drawn)	·	·	·	·	·	6.8%
O=C(NCCn1cc(SCc2ccccc2Cl)c2ccccc21)c1cccs1	?	23.1µM*	·	·	·	-0.3%
Cc1ccccc1Nc1nc(-c2cccnc2)nc2ccccc12	20.6µM*	?	4.0%	6.5%	-13.6	4.8%
CN(C)C(=O)N1CCN(c2ccc(C=O)cc2)C(=O)C1	·	·	·	·	·	10.3%[12.5 µM]
Cc1nn(CC(O)Cn2c3c(c4ccccc42)CCN(C)C3=O)c(C)c1Br (stereo not drawn)	-19.5%	-19.9%	-3.3%	-5.2%	-23.2	0.0%
CN(CCCNC(=O)c1ccc(/C=N/O)nc1)CCCN(C)Cc1ccccc1	23.1µM*	?	-7.2%	-14.0%	-11.6	-15.9%
